A selection: hits, their analogues and other compounds. The true share with any hit is near 9%.
IMPase Li inh = membrane-permeable IMPase blocker, potentiated with lithium; AID 1457; 0.35% of 210,000 active; Potency, µM (highest dose often 59.4 µM), inactives show at the top dose activity, negative = IMPase inhibition, hits mostly inhibitors; CHO-M1 cells, IP1 TR-FRET (IP-One), carbachol + lithium;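 also: IP1 builds up when IMPase is blocked and the TR-FRET signal falls; potency is read from the fitted curve at half-maximal effect; plate controls were basal vehicle for no effect and high inhibitor control for full effect; nearly all actives have a fitted effect of over 50% in size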
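Steps: plate 2000 CHO-M1 cells per well and culture 16–30 h; add compound and lithium; incubate 30 min, 37C; add d2-IP1 tracer and Eu cryptate anti-IP1 antibody in lysis buffer; read after 10 min at room temperature.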
HPGD block = blocks human HPGD enzyme activity; P15428; purified HPGD, NADH fluorescence kinetic, PGE2 substrate; Potency, µM, inactives show at the highest dose activity change, negative = inhibition, usual class: inhibitors; 4.3% of 150,000 active; active = well fitted inhibition curve with a large enough effect, not every such curve was filed as active; inconclusive = small, poorly fitted or top-dose-only effect, or another doubt; inactive = no such curve, though single readings can be large or run the other way; also: potency is read from the fitted curve at half-maximal effect; % is scaled to controls: 0 for no effect and ±100 for the full control effect
Target sequence (P15428 whole entry, looked up): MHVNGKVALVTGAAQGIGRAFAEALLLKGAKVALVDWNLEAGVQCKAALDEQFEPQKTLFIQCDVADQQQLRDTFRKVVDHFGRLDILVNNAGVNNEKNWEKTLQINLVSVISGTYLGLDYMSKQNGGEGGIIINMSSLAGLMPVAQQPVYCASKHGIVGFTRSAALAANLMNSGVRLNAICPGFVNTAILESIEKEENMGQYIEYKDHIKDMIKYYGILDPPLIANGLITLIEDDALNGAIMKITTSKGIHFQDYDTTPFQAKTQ
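NADH formation kinetics: reaction with 30 uM PGE2 and 1 mM NAD+ (final), 20 nM enzyme, Tris-HCl pH 8 with Tween 20, after 15 min compound preincubation at room temperature. Fluorescence change, last versus first of five reads.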
Luc counter = Kinase-Glo luciferase inhibition (counter-screen); AID 1379; Kinase-Glo luciferase, ATP luminescence, 8 min; 0.28% of 200,000 active; Potency, µM (highest dose often 38.3 µM), for the others: top-dose activity change, negative = inhibition, most hits filed as inhibitors; Q27757; also: potency is read from the fitted curve at half-maximal effect; % is scaled to controls: 0 for no effect and ±100 for the full control effect; nearly all actives have a fitted effect of over 60% in size
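Inhibition of Kinase-Glo luciferase light generation was assessed at 10 uM ATP in pH 7.2 imidazole buffer, with luminescence measured after eight minutes at ambient temperature.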
ALDH1A1 inh-1 = blocks purified human ALDH1A1 activity | Purified ALDH1A1, NADH fluorescence, propionaldehyde substrate | Potency, µM (doses to about 75.3 µM), for inactives: at the top dose activity, negative = inhibition, most hits filed as inhibitors | 7.3% of 220,000 active | AID 1030; active = well fitted inhibition curve with a large enough effect, not every such curve was filed as active; inconclusive = small, poorly fitted or top-dose-only effect, or another doubt; inactive = no such curve, though single readings can be large or run the other way;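 also: potency is read from the fitted curve at half-maximal effect; plate controls were no enzyme wells and a reference inhibitor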
Lamin A splicing = LMNA splicing modulation | Potency, µM (series often up to 46.1 µM), for the others: top-dose ratio change, negative = inhibition, actives largely listed as inhibitors | HeLa LMNA splicing GFP/RFP minigene ratio, 48 h | 0.01% of 200,000 active; active = well fitted inhibition curve with a large enough effect in the signal ratio, with a control signal flat, not every such curve was filed as active; inconclusive = small, poorly fitted or top-dose-only effect, or effect the other way, or a change in a side signal; the % refers to the signal ratio; also: potency is read from the fitted curve at half-maximal effect; % is scaled to controls: 0 for no effect and ±100 for the full control effect
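Read-out is the ratio of GFP to DsRed2 object intensity, acquired by 488 nm laser-scanning cytometry on HeLa lamin A-EGFP minigene reporter cells. Compound incubation 48 hrs at 37 °C in Opti-MEM with 2% FBS; DMSO 0.5% final.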
ALDH1A1 inh-2 = Confirms inhibition of human ALDH1A1 with counterscreen. AID 493210. 90% of 90 active. purified ALDH1A1, NADH fluorescence, propionaldehyde/NAD+. shares compounds with ALDH1A1 inh-1. Potency, µM (titrated, usually from 57.1 µM), for the others: top-dose activity change, negative = inhibition, most hits filed as inhibitors; calls by dose curve
* marks the source's active call; other numbers are inactive results; ? = inconclusive; . = no result shown; [ ] = remark or other dose. Unless noted, calls follow the shape of the dose curve; as a rule, active = well fitted curve in the direction sought with a large enough effect; inconclusive = small, poorly fitted or top-dose-only effect, or another doubt; inactive = no such curve, though single readings can be large; an effect the other way counts as inactive or inconclusive.

SMILES | IMPase Li inh | HPGD block | Luc counter | ALDH1A1 inh-1 | Lamin A splicing | ALDH1A1 inh-2
O=C1C(=O)N(Cc2ccc(Cl)c(Cl)c2)c2ccccc21 | 31% | -27% | -2% | 0.05µM* | . | 0.079µM*
COc1ccc(S(=O)(=O)NCC2CCCN(C(=O)c3ccccc3)C2)cc1 (stereo not drawn) | 3% | . | 3% | 0.2µM* | . | 0.2µM*
CC(=O)Nc1cc(C(=O)NCc2ccc(C)cc2)ccc1S(=O)(=O)c1ccc(Cl)cc1 | . | . | . | . | -1%[46 µM] | .
COCCCNC(=O)c1ccccc1Oc1ccccc1 | -9%[38.3 µM] | -21% | 1% | 10% | 13% | .
CCOC(=O)N1CCN(Cc2nc3c(c(=O)n(C)c(=O)n3C)n2Cc2cccc3ccccc23)CC1 | 3%[38.3 µM] | -6% | 15% | 0.1µM* | ? | 0.04µM*
CCc1ccc(CN(C)Cc2nc(COc3ccccc3)no2)nc1 | 10% | . | -3% | 6% | ? | .
COc1ccc(S(=O)(=O)NCC2CCCN(C(=O)CC3CCCC3)C2)cc1 (stereo not drawn) | 5% | . | -3% | 0.79µM* | 19%[46 µM] | 0.89µM*
COc1ccc([N+](=O)[O-])cc1NC(=O)C(C)N1CCN(C(=O)c2ccco2)CC1 (stereo not drawn) | -1% | . | 3% | 1.3µM* | . | 3.2µM*
CCOC(=O)c1c(Nc2nc(C)c(C(=O)NC)s2)sc(C)c1C | 5% | -12% | 5% | -9% | -9% | .
Cc1ccc(-n2c(Cc3cccn3C)nnc2SCC(=O)NC2CCCCC2)cc1 | 14%[38.3 µM] | -4% | -1% | -1% | 5% | .
CC(=O)Nc1ccc2c(c1)n(C)c(=O)n2C | 4%[38.3 µM] | -8% | 1% | 3% | 24% | .
Nc1nc(CCl)nc(Nc2ccccc2)n1 | -9% | . | . | 3% | . | .
CCOC(=O)N1CCN(Cc2nc3c(c(=O)n(C)c(=O)n3C)n2Cc2cccc(C)c2)CC1 | -7%[38.3 µM] | -13% | -2% | 0.079µM* | 3% | 0.063µM*
O=[N+]([O-])c1ccc(CS(=O)Cc2ccccc2)cc1 (stereo not drawn) | 2% | 2% | -3%[7.66 µM] | -2%[13.5 µM] | . | .
O=C(CSc1nc(-c2ccccc2)cc(C(F)(F)F)n1)N1CCOCC1 | 8%[38.3 µM] | -10% | -4% | -8% | -1% | .
O=C(O)c1ccc(N/N=C/c2ccc(C(F)(F)F)cc2)cc1 | -3% | . | 1% | ? | -2%[46 µM] | .
O=C(CN1CCN(C2CCCCC2)CC1)Nc1ccccc1-c1ccccc1 | 19% | 0% | 5% | 6.3µM* | -7% | ?
CCCCC(CC)CNC(=O)C1C2C=CC(C2)C1C(=O)O (stereo not drawn) | 16%[38.3 µM] | -6% | -2% | 6% | 0% | .
Cc1nnc(SCC(=O)NC2CC2)n1CC1CCCO1 (stereo not drawn) | -6% | . | 0% | 12% | . | .
CCN(CC)C(=O)CSc1nc2ccccc2c(=O)n1CCC(=O)NCc1ccc(F)cc1 | 29%[38.3 µM] | ? | 2% | 1µM* | -2% | 2µM*
CC(=O)Nc1ccc(NC(=O)C2(C)CC2(Cl)Cl)cc1 (stereo not drawn) | -2% | . | 2% | -2% | 14%[46 µM] | .
O=C(NC1CCCCC1)c1ccc2c(c1)N(Cc1ccccc1F)C(=O)c1ccccc1S2 | . | . | . | . | -12%[46 µM] | .
COc1ccc(S(=O)(=O)NCC2CCCN(C(=O)c3sccc3C)C2)cc1 (stereo not drawn) | 6% | . | 0% | 0.18µM* | ? | 0.089µM*
COc1c(C2=CC(=O)N(C)C2=O)c2c(n1C)C(=O)c1ccccc1C2=O | 24% | -6% | -4% | 0% | . | .
O=C(NCc1cccnc1)C(=O)N/N=C/c1ccc([N+](=O)[O-])cc1 | 0% | . | 1% | 5% | . | .

Screens from PubChem BioAssay.
